Bioassay records: PubChem, several laboratories
Rows were chosen to be rich in hits. Some 2% of all compounds tested hit in one or more screens of this group.
Mcl1 Noxa PPI: Mcl-1/Noxa interaction inhibition. TR-FRET Mcl-1/Noxa peptide binding, 2 h. hit rate 1.5% among 220,000. inhibition, % at 21.7 µM. Q07820;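 active = compounds that cut the protein-peptide binding signal by more than 50% relative to plate controls in a single-dose test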;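 also: His-tagged Mcl-1 with rhodamine Noxa BH3 peptide and terbium anti-His antibody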
Target sequence (Q07820 whole entry, looked up): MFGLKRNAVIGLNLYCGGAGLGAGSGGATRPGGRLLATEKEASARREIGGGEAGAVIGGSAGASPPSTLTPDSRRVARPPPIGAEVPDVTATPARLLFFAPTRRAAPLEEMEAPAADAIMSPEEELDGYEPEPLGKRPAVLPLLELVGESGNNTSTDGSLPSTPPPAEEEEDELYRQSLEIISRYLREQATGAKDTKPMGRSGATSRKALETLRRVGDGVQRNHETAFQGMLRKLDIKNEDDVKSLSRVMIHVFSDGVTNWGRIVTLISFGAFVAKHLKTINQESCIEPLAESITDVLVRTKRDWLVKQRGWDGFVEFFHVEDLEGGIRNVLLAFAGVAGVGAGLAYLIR
Mcl1-Bid inh: Mcl-1/Bid interaction inhibition. inhibition, % at 21.7 µM. TR-FRET Mcl-1/Bid-Dy647 peptide binding, 1536-well. Q07820. hit rate 0.97% among 220,000. AID 1021;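 active = compounds that cut the binding signal by more than half at the single screening dose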;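 also: His-tagged Mcl-1 with europium anti-His antibody binding Bid BH3 peptide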
Mcl-1 Bim block: disrupts Bim peptide binding to human Mcl-1 | Q07820 | Bead-based flow cytometry, Bim peptide-Mcl-1 binding | inhibition, % at 10 µM | hit rate 0.1% among 190,000; in the data active = inhibition above about 40%
MCL1-BIM inh: disrupts human MCL1 binding to BIM-BH3 peptide. GST-MCL1 / FITC-Bim-BH3 fluorescence polarization. hit rate 0.68% among 320,000. Q07820. inhibition, % at 10.9 µM. AID 2057;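 active = inhibition above the mean inhibition of all tested compounds plus 3 SD, set per campaign, cut at about 40% in these data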;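 also: higher means more loss of mP so more displacement of Bim peptide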
BCLXL inh confirm: counter-screen for MCL1 inhibitors: confirmation of human Bcl-xL inhibitors; inhibition, % at 10.9 µM; shares compounds with MCL1-BIM inh; hit rate 54% among 1,700; GST-Bcl-xL / FITC-Bim BH3 peptide FP binding; AID 2166;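 active = inhibition above a cutoff equal to the mean inhibition of all tested compounds plus 3 SD, cut at about 30% in these data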
MCL1 inh confirm: MCL1-BIM-BH3 interaction inhibition, confirmation; shares compounds with MCL1-BIM inh; GST-MCL1 / FITC-Bim-BH3 fluorescence polarization; inhibition, % at 10.9 µM; hit rate 61% among 1,700;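 active = inhibition above the average of all tested compounds plus 3 SD, cut at about 40% in these data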
Hits are given with their value; – = inactive; · = not tested or not shown; + = active, no number.

SMILES | Mcl1 Noxa PPI | Mcl1-Bid inh | Mcl-1 Bim block | MCL1-BIM inh | BCLXL inh confirm | MCL1 inh confirm
c1ccc2oc(-c3csc(N4CCOCC4)n3)cc2c1 | – | – | – | – | · | ·
O=C(O)C1=C[C@H](C2CC2)C[C@H](OCCCCO)O1 | – | – | 44.0 | – | · | ·
Cc1ccc(OCC(=O)N2CCCC(CO)(CCOc3ccccc3)C2)cc1 (stereo unspecified) | · | · | · | – | · | ·
O=C(NCN1CCN(c2ccccc2)CC1)c1cnccn1 | · | · | · | 140 | – | –
NC(=O)Cn1c(=O)n(CCC(=O)NCCSCc2ccccc2)c(=O)c2ccccc21 | – | – | – | – | · | ·
CCN(CC)S(=O)(=O)c1cc(NC(=O)C2CSC3(C)CCC(=O)N23)ccc1C (stereo unspecified) | · | · | · | – | · | ·
COc1ccc(OCC(O)CNC(=O)c2ccc(OC)cc2)cc1 (stereo unspecified) | – | – | – | 44 | – | –
C/C(=N\NC(=O)c1cc(O)ccc1O)c1cccc(NC(=O)c2ccc(Cl)cc2)c1 | · | · | · | 48 | – | 47
C#CCOCCOCCOCCNc1nc(N2CCN(C(=O)[C@H](Cc3cc4ccccc4[nH]3)n3cc(C(N)CC(C)C)nn3)CC2)nc(N2CCN(C(=O)[C@H](CCC(=O)O)n3cc(C(N)[C@H](C)CC)nn3)CC2)n1 (stereo partly specified) | – | 62.9 | – | – | · | ·
CC1=CC(c2ccccc2)n2nc(NC(=O)CCC(=O)O)nc2N1 (stereo unspecified) | – | – | · | – | · | ·
O=c1[nH]c(N2CCCCC2)nc2ncn(Cc3ccccc3)c12 | – | – | · | – | · | ·
Nc1nc(Nc2ccccc2Cl)cc(=O)[nH]1 | – | – | · | – | · | ·
COc1cc(CNc2ccc(N3CCCC3)cc2)ccc1OCc1ccccc1 | – | – | – | – | · | ·
Cc1cc2c(cc1C)NC(c1c(C)n(C)n(-c3ccccc3)c1=O)C1=C(CC(C)(C)CC1=O)N2 (stereo unspecified) | – | – | – | 135 | – | –
CCNC(=S)Nc1scc(-c2ccccc2)c1C(=O)OCC | – | – | – | – | · | ·
CC(C)(C)OC(=O)NCCCCC1=CC2=CC(=O)C(C)(OC(=O)c3ccco3)C(=O)C2=CO1 (stereo unspecified) | · | · | · | 61 | – | –
CC(=O)c1ccc(N(C(=O)CNC(=O)c2ccco2)C(C(=O)NC2CCCC2)c2ccncc2)cc1 (stereo unspecified) | · | · | · | – | · | ·
COC(=O)CCCC1=CC2=CC(=O)C(C)(OC(=O)c3ccco3)C(=O)C2=CO1 (stereo unspecified) | · | · | · | 88 | 75 | 110
COC(=O)CN(c1ccccc1)S(=O)(=O)c1ccc(F)cc1 | – | – | – | + | – | –
NC(=O)c1ccc(N=Nc2c(-c3ccccc3)[nH]n(-c3ccccc3)c2=O)cc1 | – | – | – | – | · | ·
O=C(O)CCCNC(=O)CCCn1nnc2ccccc2c1=O | – | – | · | – | · | ·
CC1(C)Cc2cccc(OCC(=O)OCC(=O)Nc3ccccc3)c2O1 | · | · | · | – | · | ·
CC(NC(=O)c1cc2sccc2n1C)c1ccc2c(c1)OCCO2 (stereo unspecified) | – | – | – | 178 | – | –
CCCCNC(=O)C1CC(c2ccccc2[N+](=O)[O-])=NO1 (stereo unspecified) | – | – | – | – | · | ·
Cc1ccc(/C=N/n2c(-c3cccc(Cl)c3)n[nH]c2=S)o1 | – | – | · | – | · | ·
SMILES | Mcl1 Noxa PPI | Mcl1-Bid inh | Mcl-1 Bim block | MCL1-BIM inh | BCLXL inh confirm | MCL1 inh confirm
O=C1NC(=S)/C(=C\c2ccc(-c3ccccc3Cl)o2)S1 | 100 | – | – | 62 | 91 | 116
CN(C)c1ccc(/C=C/c2nc3ccccc3c(=O)[nH]2)cc1 | · | · | · | – | · | ·
O=C(NC(c1ccccc1)c1cc(Cl)c2cccnc2c1O)c1cccnc1 (stereo unspecified) | – | – | – | – | · | ·
COc1ccc(OCC(O)CNC(=O)c2ccc(Br)cc2)cc1 (stereo unspecified) | – | – | – | – | · | ·
COc1ccc(C2C=C(c3ccc(Br)cc3)Nc3nc(N4C(=O)CCC4=O)nn32)cc1 (stereo unspecified) | – | – | – | 135 | 84 | 100
O=C(CSc1nc(-c2ccc(F)cc2)cs1)Nc1ccccn1 | – | – | – | 64 | – | –
O=C(O)c1c2c(nc3ccccc13)/C(=C/c1ccc(O)cc1)CC2 | 55 | – | – | 54 | 34 | 54
O=C1N/C(=N/Nc2ccccc2)S/C1=C\c1ccccc1 | 97 | – | – | – | · | ·
N#C/C(=C\c1ccc2c(c1)OCO2)C(N)=S | – | – | · | – | · | ·
O=C(NCC(c1cccnc1)N1CCOCC1)c1cccc(Cl)c1 (stereo unspecified) | – | 56.5 | – | – | · | ·
CC1(OC(=O)c2ccco2)C(=O)C=C2C=C(c3ccsc3)OC=C2C1=O (stereo unspecified) | · | · | · | – | · | ·
Oc1cc2c(cc1C(c1ccc(Cl)c(Cl)c1)N1CCCC1)OCO2 (stereo unspecified) | 92 | 94 | – | · | · | ·
CCCOC(=O)C1=C(C)NC2=C(C(=O)C(C(=O)OC)C(C)C2)C1c1ccc(N(CC)CC)cc1 (stereo unspecified) | – | – | – | – | · | ·
